Results published in PubChem BioAssay AID1508600 (Functional Genomics Laboratory (NCATS/FGL), 2020).
The whole screen tested about 53,000 sequences, of which about 3,700 (7%) were called active. Only a selection was taken, and actives are over-represented in it overall. Unmarked numbers belong to inactive results.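 Rule for the calls: active = gene knockdowns whose robust z-score for IL-1 alpha signal is at least 2 or at most -2, so actives lie on both sides; inactive = the rest.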

Assay: Components of the Cytosolic LPS Sensing Pathway: Gene Identification via Genome-wide siRNA Screen;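 note: robust z of the log signal after scaling to non-targeting control siRNA wells of the plate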
Settings: RAW264.7 macrophages, IL-1a HTRF, actives lie on both sides, screened at 100 nM (by protocol), cells primed 5 h with Pam3CSK4 first
Summary of the method: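 RAW264.7 mouse macrophages reverse-transfected with single siRNAs (100 nM final) for 48h, primed with Pam3CSK4 for 5 hours, then transfected with LipidA for 24 hour. Supernatant IL-1a read by HTRF; values normalized to negative-control median, log-transformed robust z-scores.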

| Sequence | z-score |
| --- | --- |
| GGAUGAGCAGAUGCUCCAATT against Mtmr7 | 0.451 |
| CCAUGCAGCAAAUCGAGUUTT against Klk1b5 | 0.912 |
| GCCUGUCAUGGUUAUGACCTT against Shbg | -0.803 |
| GCUAUGACUUCAACGACUATT against Pcsk4 | -0.309 |
| GCGGUAUGGCAUGGUACAUTT against LTO1 | -0.855 |
| CCCGUAUGGAUGUGGUAACTT against Tmem239 | -1.39 |
| GGACCAUCAGAGGAGAACUTT against Cuedc2 | -2.09 (active) |
| CCCAUCUGUUUGAGUGUAUTT against Ms4a1 | -0.305 |
| GGGACAGGUUGAGGUCUAUTT against Vmn1r233 | 2.01 (active) |
| GGGCGACACAAGGUUUUUGTT against Kif3a | 2.61 (active) |
| GCACCUGGAGUACAUAAAATT against Sh2d1a | -0.854 |
| GGAGCUUGAUUCGAAGCCUTT against Bik | -0.364 |
| GGAAUAAUCAAGCUAGGGATT against Satb2 | -2.2 (active) |
| GGAAAGUUUGCACUGUAAATT against Tiam2 | -0.207 |
| GGCACAGCUUGCUGAAGCUTT against Atp11b | -1.76 |
| GGGCAUGUGGAUGACUGAUTT against Gnptg | 2.04 (active) |
| GGUUUAUAGGCCUUCUUCCTT against Flot2 | -0.763 |
| UGUCAGUGCAGAAUAGCACTT against Olfr658 | -1.17 |
| GGUGACCAAAAAAGCUUUATT against Pax9 | 1.37 |
| GGUUCUGAACACAUUUCCATT against Cyp2d13 | -1.07 |
| GCGAGAUUCUUGCUUACUCTT against Slc66a2 | -0.472 |
| GGAGCUUAAAGUGAGCGGCTT against Lage3 | -0.859 |
| GGAUGUCCAGAUGUAAAUATT against Vps16 | -0.974 |

| Sequence | z-score |
| --- | --- |
| GGAACUGAUAUCAUGUACATT against Slc25a5 | 2.15 (active) |
| GGCGGUUAAUGACAAGAACTT against Sdk2 | -0.0303 |
| GGUAAACGAUGUACAGUUGTT against Notch2 | 2.6 (active) |
| GGUGAUGGAAAUAAACUACTT against Dhrs7b | 1.44 |
| GGAACCAAUCUUGGUCUCATT against Tln2 | -0.66 |
| GCUUUUGGACUGAAUCUCATT against 2210016L21Rik | 2.78 (active) |
| CCACUUCAUGAUUGAGUGCTT against Phf8-ps | -0.836 |
| GCCAAUUUUGAACCACUACTT against Itga8 | -0.56 |
| GGUAGAGAUCAUCAAUGCATT against Ggt5 | 0.0858 |
| CCAAGCCUUAAUAAGUCAATT against Ccp110 | -2.52 (active) |
| CCCUGAACAGGUCAUCUGUTT against Ctps2 | 0.822 |
| GCCACGUAGACUGAUAUAGTT against Irf5 | -1.16 |
| GGAGAAGAAAAAGAUUAUCTT against Atp6v1d | 1.07 |
| GGCCUUUGAGGUCUACAUATT against Icam2 | 0.323 |
| CCCAACUCGGUUUUUUUCUTT against Olfr1037 | 0.827 |
| GGAAAAACUACCAAGAGGATT against Pigp | 2.32 (active) |
| GGACAUAUAUAGCAAGGAGTT against Polrmt | 1.07 |
| GGGCUUACUGCUUAAUAGATT against Fundc2 | 0.481 |
| GGAGAAAGCCUUCCAAUUUTT against Kel | -0.273 |
| GGAAGACAUAUUAACUACUTT against Gpr37 | 0.544 |
| GCACGAUCUUCCAAACCCUTT against Dhh | -1.25 |
| GGCGCACAAAGCUGUUCUUTT against Zbtb43 | -0.87 |
| GGAGACUGGAGAGCAAAAUTT against Krt18 | -1.44 |

| Sequence | z-score |
| --- | --- |
| GCUUGAUCGCUUUCAACUCTT against Coro7 | 0.734 |
| GGAUCAAGAAUUAAUGUCUTT against Nes | -0.349 |
| GGAAGUACAGAAUUUUGAATT against Sft2d2 | 1.46 |
| CGGCCUUCAUCUGCCUUUUTT against Olfr1222 | 0.475 |
| CUACUUCGAGAACAUGGGUTT against Tpgs1 | -0.749 |
| GGUUCUCUGCCAGUUCUGUTT against Mid1 | 3.32 (active) |
| GGUCAAGUCAGCAUUCCUGTT against Hspbp1 | -1.78 |
| CGAAGGUCAAACAGUUUGATT against Stxbp6 | -0.558 |
| CGCUACGACUAGAGUUUGCTT against Rbpms | 2.36 (active) |
| GCUGCUCGAUUGCUUUCCATT against 4930429B21Rik | 0.411 |
| GCCGUUCAUUUCAACCGUGTT against Wdr5 | -0.0339 |
| GGACGAUGUAUUGUUAUUGTT against Lrp10 | 1.49 |
| GGAGGUGGUGUUUAUACCATT against Scrn2 | 0.728 |
| GGACAACUCAAUUCUAAAATT against 4921522P10Rik | -1.22 |
| GGCGUGUUGAGACAAUCCUTT against Lkaaear1 | -0.815 |
| GGUUAGAGAUUGUUCUGUUTT against Olfr267 | 2.02 (active) |
| GGAAAUUCAAAAAGUGUGUTT against Aplf | -2.25 (active) |
| CCGACAGCUCUAAAGGAACTT against Celf6 | 0.838 |
| UGGCUGAUAUGAAGGUCUGTT against Krtap31-2 | 0.154 |
| GGUGUCCUUUCAAGUUGAUTT against Spg11 | 2.15 (active) |
| GGUUCUACAGAUGUUUUCUTT against Tnfrsf22 | 3.84 (active) |
| CGUAUGCAGAACAACAUUUTT against Klhl2 | 1.77 |
| GCCAGGUUUUCUCCAUAGATT against Tmem44 | -0.841 |
